# PubChem BioAssay (Tox21)
# Where “and” joins values, the source holds several entries; their conditions need not be identical. Equal entries are not always repeated. Records with an inconclusive call do not appear. Where a call stands in place of a potency, no number is given. Some structures have more than one record in an assay (separate samples or runs), and their calls can disagree. Calls of active or inactive are those of the source. Calls follow the shape of the dose curve; as a rule, active = well fitted activation curve with a large enough effect in the repeat runs; inconclusive = weak or mixed curves; inactive = flat fitted curve, though single readings scatter.
# Assay: A CellTox Green Cytotoxicity Assay to monitor cytotoxicity in HepG2 cells - 8 hour (AID 1224890); also: nearly all actives have a fitted effect of over 45% in size
# Conditions: CellTox Green fluorescence; series mostly up to 76.8 µM; cytotoxicity increase: at the top concentration
# Description: National Center for Advancing Translational Sciences [NCATS]
# NIH Chemical Genomics Center [NCGC]
# U.S. Environmental Protection Agency [EPA]
# National Institutes of Environmental Health Sciences [NIEHS]
# National Toxicology Program [NTP]
# Cell-based models are critical for drug discovery. Determining the natural cytotoxic effects resulting from test compounds is an essential research activity. A CellTox Green Cytotoxicity Assay to monitor cytotoxicity in real time of continues cell culture during 40 hours of the compound treatment was used to screen Tox21 10K library compounds in HepG2 cells. CellTox Green Cytotoxicity Assay is a nonlytic, homogeneous, biofluorescent method to measure cytotoxicity in cell culture after experimental manipulation. The assay system uses a proprietary asymmetric cyanine dye that is excluded from viable cells but preferentially stains the dead cell's DNA. […] Viable cells produce no appreciable increases in fluorescence. Therefore, the fluorescence signal produced by the binding interaction with dead cell DNA is proportional to cytotoxicity.
# The mixture of HepG2 cell suspension and reagents were dispensed at 600cells/6 ul/well in 1536-well tissue culture treated black solid bottom plates using a Multidrop dispenser. After the assay plates were incubated at a 37 C/5% CO2 incubator for 5 hours, 23 nL of compounds dissolved in DMSO, positive and negative controls was transferred to the assay plate by a pintool work station. The plates were incubated at 37 C for 40 hours. The fluorescence intensity were measured at 0h, 8h, 16h, 24h, 32h and 40h time points using ViewLux plate reader during compound treatment.
# Potency is read from the fitted curve at half-maximal effect.
Structure (SMILES),Potency,cytotoxicity increase
CNC(=O)Oc1cccc2c1OC(C)(C)O2,inactive,–
CCC(=O)O[C@H]1CC[C@H]2[C@@H]3CCC4=CC(=O)CC[C@]4(C)[C@H]3CC[C@]12C,43.6 µM (active),–
O=C(O)C(F)(F)C(F)(F)C(F)(F)C(F)(F)C(F)(F)C(F)(F)C(F)(F)F,inactive,–
Nc1ccc(Cl)cc1N,inactive and 21.9 µM (active),–
CC(C)(c1cc(Cl)c(O)c(Cl)c1)c1cc(Cl)c(O)c(Cl)c1,inactive,–
O=[N+]([O-])c1cccc2ccccc12,inactive,–
Cc1ccccc1[N+](=O)[O-],inactive,–
C=CCN(CC=C)C(=O)C(Cl)Cl,inactive,–
CCCCCCCCC(=O)NCc1ccc(O)c(OC)c1,inactive,–
C[C@]12CCC(=O)C(O)=C1CC[C@@H]1[C@@H]2CC[C@]2(C)C(=O)CC[C@@H]12,inactive,–
CC(C)Oc1cc(-n2nc(C(C)(C)C)oc2=O)c(Cl)cc1Cl,inactive,–
CCN(CC)C(=O)/C(Cl)=C(\C)OP(=O)(OC)OC,inactive,–
C=CC(=O)OCCO,inactive,–
Cc1ccc(N)c(N)c1,inactive,–
COC(=O)c1sccc1S(=O)(=O)NC(=O)Nc1nc(C)nc(OC)n1,inactive,–
CCCCOCCOP(=O)(OCCOCCCC)OCCOCCCC,inactive,–
CCOc1cc(C=O)ccc1O,inactive,–
O=C(CCl)c1ccccc1,inactive,–
OCC(O)CO,inactive,–
c1ccc(NNc2ccccc2)cc1,inactive,–

Structure (SMILES),Potency,cytotoxicity increase
N[C@@H](Cc1ccc(N(CCCl)CCCl)cc1)C(=O)O,inactive,–
CCC(C)c1cc([N+](=O)[O-])cc([N+](=O)[O-])c1O (stereo not given),inactive,–
c1ccc(-c2cccc(-c3ccccc3)c2)cc1,inactive,–
Oc1cc(Cl)ccc1Oc1ccc(Cl)cc1Cl,22.4 µM (active) and 16.9 µM (active),–
CCOc1cc(Oc2ccc(C(F)(F)F)cc2Cl)ccc1[N+](=O)[O-],inactive,–
CC(C)(OOC(C)(C)c1ccccc1)c1ccccc1,inactive,–
O=P(Oc1ccccc1)(Oc1ccccc1)Oc1ccccc1,inactive,–
O=C(NC(=O)c1c(F)cccc1F)Nc1ccc(Cl)cc1,inactive,–
C=C(C)[C@H]1Cc2c(ccc3c2O[C@@H]2COc4cc(OC)c(OC)cc4[C@@H]2C3=O)O1,inactive,–
Oc1ccc(-c2ccccc2)cc1,–,-9.69% (inactive)
NNC(N)=S,inactive,–
C#CCOS(=O)OC1CCCCC1Oc1ccc(C(C)(C)C)cc1 (stereo not given),inactive,–
Cc1cc(Cl)ccc1OCCCC(=O)O,inactive,–
N#CC(Br)Br,inactive,–
CCCCCCOC(=O)c1ccccc1C(=O)OCCCCCC,inactive,–
CCCCCc1cc(O)cc(O)c1,inactive and 38.9 µM (active),–
CCOP(=S)(OCC)O/N=C(\C#N)c1ccccc1,inactive,–
C=C(C)C(=O)OCC1CO1 (stereo not given),inactive,–
COP(=S)(OC)Oc1cc(Cl)c(Cl)cc1Cl,inactive,–
Nc1cccnc1,inactive,–
